# According to PubChem BioAssay AID1004 (SRMLSC, 2008):
# The source made the active and inactive calls.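 The calls were made as follows: active = viability at 10 µM of 29.74% or lower, 3 SD below the compound median; inactive = the rest.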
# Experiment: viability of HCT116 lacking mutant beta-catenin – cell-based, DP diverse set, validation, pilot screen (AID 1004)
# Settings: HCT116 (mutant beta-catenin deleted) viability, CellTiter-Glo, 60 h; at 10 µM; stronger effect = lower value
row,Structure (SMILES),viability
1,O=c1[nH]c(=O)n(C2CCCO2)cc1F (stereo unspecified),94.9% (inactive)
2,CC(C)C[C@H]1C(=O)N2CCC[C@H]2[C@]2(O)O[C@](NC(=O)[C@@H]3C=C4c5cccc6[nH]c(Br)c(c56)C[C@H]4N(C)C3)(C(C)C)C(=O)N12,89.9% (inactive)
3,COc1ccc(CC(N)C(=O)N[C@H]2[C@@H](O)[C@H](n3cnc4c(N(C)C)ncnc43)O[C@@H]2CO)cc1 (stereo partly specified),7.16% (active)
4,[O][C@H]1[C@@H](O)[C@@H](CO)O[C@@H](O[C@@H]2[C@@H]3OC[C@H]2O[C@H](O[C@@H]2[C@@H](O)[C@H](C[C@@H]4[C@@H]5OC[C@H]4O[CH][C@@H]5O)O[C@H](CO)[C@@H]2OS(=O)(=O)O)[C@@H]3OS(=O)(=O)O)[C@@H]1O,96.4% (inactive)
5,CC(C)CC(=O)N[C@H](C(=O)N[C@H](C(=O)N[C@@H](CC(C)C)[C@@H](O)CC(=O)N[C@@H](C)C(=O)N[C@@H](CC(C)C)[C@@H](O)CC(=O)O)C(C)C)C(C)C,100% (inactive)
6,O=c1[nH]cnc2ccccc12,98.6% (inactive)
7,COc1ccc(Cl)cc1C(=O)NCCc1ccc(S(=O)(=O)NC(=O)NC2CCCCC2)cc1,97% (inactive)
8,C[C@H](CS)C(=O)N1CCC[C@H]1C(=O)O,93.8% (inactive)
9,COc1cc(CNC(=O)CCCC/C=C/C(C)C)ccc1O,95.2% (inactive)
10,CCCC[C@@H](C=O)NC(=O)[C@H](CC(C)C)NC(=O)[C@H](CC(C)C)NC(C)=O,8.45% (active)
11,COc1ccc(CCN2CCC(Nc3nc4ccccc4n3Cc3ccc(F)cc3)CC2)cc1,44.6% (inactive)
